This is a sample that favours compounds with a hit; in the whole collection about 1.8% have one here.
INS-1E GSIS act – GLuc luminescence reporter in INS-1E cells, primary screen for activators of glucose-dependent secretion of insulin | activation, % at 16.6 µM | INS-1E GLuc reporter insulin secretion, 2-3 h | hit rate 0.61% among 370,000;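 active = lowest replicate activation of at least 40%, so every replicate reaches that level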;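 note: 0% = median of neutral control wells and 100% = median of IBMX positive control wells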
ARNT-TACC3 inh – disruptors of ARNT/TACC3 protein interaction, primary screen, biochemical, AlphaScreen, single concentration; AlphaScreen His-ARNT PAS-B/GST-TACC3 binding, luminescence; TACC3 fragment carries E629A point mutation; AID 623870, 2012; inhibition, % at 9.99 µM; hit rate 0.66% among 390,000; Transforming acidic coiled-coil-containing protein 3 (Homo sapiens), Q9Y6A5;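 active = mean inhibition of replicates at least 50% and at least half of replicates each reaching 50%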;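 note: 0% = complete ARNT plus TACC3 wells and 100% = ARNT alone without TACC3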
iPSC survival up – enhancers of single-cell hiPSC survival, primary screen, ATPlite luminescence | survival enhancement, % at 20 µM | 100% = ROCK inhibitor wells, 0% = DMSO | hit rate 0.044% among 360,000; in the data active = survival enhancement above about 18%;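 note: cells exposed to compounds for 16 hours before the ATP read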
ABCB6 inh 2 – ABCB6 transporter inhibitors, primary screen, K562-ABCB6 cells, flow cytometry, MLPCN library | K562-ABCB6 porphyrin accumulation, 1 h; active compounds read low | fluorescence ratio to DMSO, % at 10 µM | hit rate 0.19% among 360,000 | AID 602162, 2011;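 active = fluorescence ratio to DMSO below 75%, the collection mean minus 3 SD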;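 note: signal is porphyrin accumulated inside mitochondria; 100% equals median channel fluorescence of DMSO control wells; lower ratio means ABCB6 inhibition with less porphyrin fluorescence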
Target sequence (Q9NP58 whole entry, looked up): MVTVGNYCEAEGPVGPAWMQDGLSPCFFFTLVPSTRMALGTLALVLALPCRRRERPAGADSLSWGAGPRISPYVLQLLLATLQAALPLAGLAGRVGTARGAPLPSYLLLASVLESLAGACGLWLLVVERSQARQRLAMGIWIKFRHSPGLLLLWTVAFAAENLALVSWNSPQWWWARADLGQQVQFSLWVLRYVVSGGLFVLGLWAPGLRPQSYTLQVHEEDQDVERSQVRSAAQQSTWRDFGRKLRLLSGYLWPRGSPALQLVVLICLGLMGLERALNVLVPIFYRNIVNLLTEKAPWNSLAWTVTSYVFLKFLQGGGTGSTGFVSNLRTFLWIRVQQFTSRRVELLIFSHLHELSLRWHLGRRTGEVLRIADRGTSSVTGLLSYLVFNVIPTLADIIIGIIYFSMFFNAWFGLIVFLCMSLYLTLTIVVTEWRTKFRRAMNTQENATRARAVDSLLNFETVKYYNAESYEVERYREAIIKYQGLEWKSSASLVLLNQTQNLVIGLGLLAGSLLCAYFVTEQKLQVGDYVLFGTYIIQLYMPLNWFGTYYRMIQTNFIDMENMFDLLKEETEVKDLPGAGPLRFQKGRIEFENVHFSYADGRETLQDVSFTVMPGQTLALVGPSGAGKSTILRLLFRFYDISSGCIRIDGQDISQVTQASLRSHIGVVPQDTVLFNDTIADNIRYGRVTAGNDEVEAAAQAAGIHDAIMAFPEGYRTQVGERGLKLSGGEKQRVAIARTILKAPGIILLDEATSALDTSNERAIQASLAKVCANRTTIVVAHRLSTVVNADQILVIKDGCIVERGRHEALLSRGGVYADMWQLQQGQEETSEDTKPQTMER
NRP1-CendR mod – modulators of CendR peptide binding to NRP-1, primary screen, biochemical, fluorescence polarization, uHTS | inhibition, % at 25 µM | Neuropilin-1 (Homo sapiens), O14786 | FAM-RPARPAR peptide binding to NRP-1 | AID 602438, 2012 | hit rate 0.85% among 360,000;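 active = inhibition or corrected inhibition above about 18%, plus a signal ratio from 0.5 to 1.5, limit read from the data, passing the limit was not always enough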
Starred values were filed as active, the others as inactive; x = no result given; ! = not active in a repeat.

SMILES | INS-1E GSIS act | ARNT-TACC3 inh | iPSC survival up | ABCB6 inh 2 | NRP1-CendR mod
Cc1noc(C)c1NC(=O)N(C)C[C@@H]1OCc2ccccc2-c2ccccc2C(=O)N([C@@H](C)CO)C[C@H]1C | 1.1 | 25.8 | x | x | x
CC1(C(=O)NS(=O)(=O)c2ccccc2Cl)CCN1C(=O)CC1CC1 (centres undefined) | -4.2 | x | 1.1 | 98.0 | 27.6*
O=C(NC[C@H]1N[C@H](CO)[C@@H]1c1ccc(-c2cncnc2)cc1)C1CCCC1 | 5.1 | x | x | x | x
COC(=O)COc1ccc2cc(-c3ccc(OC)cc3)c(=O)oc2c1 | 14.0 | -4.9 | -0.4 | 111.0 | 20.4*
Cc1c(NC(=O)c2cc(-c3cccc(Cl)c3)on2)c(=O)n(-c2ccccc2)n1C | -13.8 | x | -0.2 | 91.0 | 0.7
Cc1ccc(Cn2c(C(C)Nc3nc(-c4ccc(Cl)c([N+](=O)[O-])c4)cs3)nc3cc(C(F)(F)F)ccc32)cc1 (centres undefined) | x | -2.3 | -0.7 | 93.0 | 34.8*
CCOc1cnc(-c2c(-c3c(Cl)cccc3Cl)noc2C)o1 | -7.4 | x | -2.4 | 98.0 | 27.1*
Cc1ccc(/C=C2/NC(=O)N(Cc3ccc(Br)cc3)C2=O)o1 | 56.8* | -5.2 | -0.3 | 102.0 | -12.4
O=C1N[C@H](c2ccccc2)COCc2cnnn2CC[C@H]1Cc1ccc(C(F)(F)F)cc1 | 2.2 | x | x | x | x
Oc1c(I)cc(Cl)c2cccnc12 | x | 5.8 | -1.3 | 98.0 | 4.8
Cc1ccc(-n2ccnc2SCC(=O)O)c(C)c1 | 9.4 | -2.1 | -1.9 | 100.0 | 31.0*
COc1ccc(Br)cc1CNc1ccc2[nH]c(=O)[nH]c2c1 | 9.2 | 11.2 | 2.5 | 98.0 | -4.9
FC(F)(F)c1cc(-c2cccs2)nc2cc(-c3ccccc3)nn12 | x | -2.0 | 5.4 | 100.0 | -9.4
O=C1O[C@H](c2ccccc2)[C@H](c2ccccc2)N2[C@H]1[C@@H](C(=O)NC[C@H](O)c1ccccc1)[C@]1(C(=O)Nc3ccc(C#CCCO)cc31)[C@H]2c1ccc(OCCO)cc1 | x | 16.9 | x | x | x
COC(=O)Cc1ccc(NC(=S)NCCCO)cc1 | x | -8.1 | 5.4 | 94.0 | 40.3*
CC(/C=N\NC(=O)c1cccnc1)c1ccccc1 (centres undefined) | 5.8 | 14.7 | 2.6 | 94.0 | 32.9*
Cc1ccc(S(=O)(=O)Nc2ccc3c(c2)C(=O)N([C@@H](C)CO)C[C@@H](C)[C@H](CN(C)Cc2ccc(C(=O)O)cc2)OCCCC[C@H](C)O3)cc1 | 6.5 | -8.4 | x | x | x
COc1ccc(/C=N/N=C2/CC(C)(C)Cc3n[nH]c(=O)cc32)cc1 | -18.4 | 17.7 | 0.3 | 98.0 | 49.6*
Clc1ccc(-c2ccnc(Oc3ccc4ccccc4c3)n2)cc1 | 113.8* | 29.7 | -1.8 | 98.0 | 4.0
Cc1cccc2sc(NNC(=O)c3ccc(S(=O)(=O)N4CC(C)CC(C)C4)cc3)nc12 (centres undefined) | -8.7 | 48.6* | -1.1 | 95.0 | -8.8
Cc1ccc(NC(=O)C2CCCN2C(=O)NC2CCCCC2)cc1F (centres undefined) | 13.7 | 11.4 | 1.7 | 100.0 | -0.8
CC[C@@H]1CC=CC[C@@H](C)Oc2ccccc2C(=O)N(C)[C@H](C(C)C)C(=O)N1 (mixture of isomers) | -5.0 | x | x | x | x
c1ccc(Nc2ccccc2Nc2ccccn2)nc1 | 14.8 | 3.1 | -1.1 | 103.0 | 8.4
O=C(/C=C/c1ccccc1)NNC(=O)C1CC1 | 5.3 | -10.6 | -2.3 | 65.0* | 6.1
c1ccc(-c2nnc3ccc(N4CCC5(CC4)OCCO5)nn23)cc1 | 60.8* | 0.8 | 2.7 | 92.0 | 3.0
SMILES | INS-1E GSIS act | ARNT-TACC3 inh | iPSC survival up | ABCB6 inh 2 | NRP1-CendR mod
Cc1cc(NC(=O)Nc2ccc(C)c(C)c2)no1 | -0.4 | -0.5 | -0.9 | 98.0 | 4.4
Cc1c2cc[n+](CCN3CCCCC3)cc2c(C)c2c1[nH]c1ccc(O)cc12 | x | 49.1* | -2.1 | 113.0 | 33.9*
CC(=O)Nc1ccc2c(c1)C(=O)N(C)C[C@H](C)[C@@H](CN(C)C(=O)OC(C)(C)C)O2 | 9.1 | x | x | x | x
O=C(O)c1cc(Nc2cc(Cl)c3nonc3c2[N+](=O)[O-])ccc1O | -15.9 | 19.2 | -0.4 | 97.0 | 24.7*
CCN(CC)CCOC(=O)c1ccc(N/C=C(/C#N)c2nc(-c3cccc(OC)c3)cs2)cc1 | x | x | 0.2 | 100.0 | -3.4
CN(C)CCCN(C(=O)c1ccc(S(=O)(=O)N(C)Cc2ccccc2)cc1)c1nc2cc3c(cc2s1)OCO3 | -47.2 | -3.2 | 0.1 | 92.0 | 8.9
COc1cccc(-c2cc(C(=O)Nc3cccnc3)no2)c1 | x | -2.0 | -2.6 | 95.0 | 3.6
Cc1ccc(NC(=O)C2CCCN2C(=O)NC2CCCCC2)cc1C (centres undefined) | 17.9 | 2.5 | 0.2 | 95.0 | 27.6*
O=c1c2c(nc3c(-c4ccc(Cl)cc4)c[nH]n13)CCC2 | -0.7 | 46.0* | 0.8 | 99.0 | -0.9
O=C(C[C@@H]1C=C[C@@H](NC(=O)Nc2cc(F)ccc2F)[C@@H](CO)O1)NCc1ccc2c(c1)OCO2 | 6.2 | -3.0 | x | x | x
COc1ccc(/C(C)=N/Nc2nc3ccccc3n3cnnc23)cc1OC | 44.1* | x | x | x | x
COc1ccccc1C(=O)N/C(=C\c1cn(S(=O)(=O)N(C)C)c2ccccc12)C(=O)NCCCN1CCOCC1 | -2.4 | -3.0 | -0.6 | 106.0 | 44.0*
O=C(CSC(=S)N1CCOCC1)c1cc2ccccc2oc1=O | x | 47.9* | -0.7 | 100.0 | -0.5
O=C1CSC(c2cn(-c3ccccc3)nc2-c2ccccc2)N1Cc1ccco1 (centres undefined) | x | 6.0 | 5.9 | 105.0 | -1.0
CCC(=O)Nc1ccc2c(c1)C(=O)N(C)C[C@H](OC)[C@@H](C)CN(C(=O)Cc1ccccn1)[C@@H](C)CO2 | 1.6 | 0.6 | x | x | x
O=[N+]([O-])c1ccc(O)c2ncccc12 | x | 55.6* | -1.6 | 98.0 | -0.7
COc1cccc(S(=O)(=O)N[C@@H]2C=C[C@H](CC(=O)NC3Cc4ccccc4C3)O[C@@H]2CO)c1 | 5.1 | x | x | x | x
CO[C@H]1CN(C)C(=O)c2cc(NC(=O)c3cnccn3)ccc2OC[C@H](C)N(C(C)=O)C[C@@H]1C | 2.1 | 9.6 | x | x | x
COc1cccc(NC(=O)N2CC(=O)N3[C@H](C2)[C@H](c2ccc(C4=CCCCC4)cc2)[C@@H]3CO)c1 | -23.0 | x | x | x | x
O=C(O)c1ccc(C(=O)Nc2cccc3ccccc23)c(C(=O)O)c1 | -4.5 | 17.4 | 0.0 | 104.0 | 24.9*
COCc1c(C(=O)N2CCN(Cc3ccc4c(c3)OCO4)CC2)oc2ccccc12 | -18.1 | 6.4 | -0.5 | 101.0 | 25.6*
O=C(N/N=C/c1cc2c(cc1Br)OCO2)c1cccnc1 | 3.7 | x | 0.1 | 89.0 | -7.2
O=C(COC(=O)c1ccc([N+](=O)[O-])o1)NC1CCCC1 | -3.4 | 48.0* | -0.5 | 103.0 | -8.2

Bioassay records from PubChem.
